Test systems include NCI-H23 lung; NCI-H226 lung; NCI-H322M lung; HOP-62 NSCLC; NCI-H460 lung; A549/ATCC NSCLC; 786-0 renal; COLO 205 colon; DU-145 prostate; K-562 leukemia; MALME-3M melanoma; MDA-MB-231 breast; RXF 393 renal; SF-268 CNS; SF-295 CNS; SF-539 CNS; UACC-257 melanoma; M14 melanoma; NCI-H522 lung.
Assay in all cases: NCI-60 one-dose screen, 48 h (100 = growth as untreated, 0 = no growth, -100 = all killed)
Holding throughout (settings): 10 µM unless noted

Molecules are shown by their SMILES. This is part of a sample that, as a whole, favours compounds with a hit. Of some 83,000 tested, about 20% had one in any assay.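 For each line, cells grew in 96-well plates with the test compound present at a single concentration for 48 hours.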 A number with no mark means an inactive call. Activity calls are given as the source filed them. How the source made its calls: active means growth percent below 10; inactive means the rest.

Regarding `C=C1C(=O)O[C@H]2[C@H]1CC/C(COC(=O)NCc1ccc(Cn3c(=O)sn(CCCl)c3=O)cc1)=C\CC[C@@]1(C)O[C@@H]21`, the growth in the assay with NCI-H23 lung was 103%; with NCI-H226 lung it was 79.8%; in the assay with NCI-H322M lung, 95.1%; with HOP-62 NSCLC it was 75.3%; in the assay on NCI-H460 lung, 97.8%; with A549/ATCC NSCLC it was 86%. For the same compound, the growth was 32.4% with 786-0 renal; -48.1% (active) with COLO 205 colon; 36.9% in the assay with DU-145 prostate; -13% (active) with K-562 leukemia; -28.3% (active) in the assay with MALME-3M melanoma; 73.5% with MDA-MB-231 breast. The growth is 5.98% (active) with RXF 393 renal; 85.2% with SF-268 CNS; 107% with SF-295 CNS; 83.1% in the assay with SF-539 CNS; 49.8% with UACC-257 melanoma; 29.5% in the assay with M14 melanoma.

On to `CCN1C(=O)N(CC)C2C1NC(=O)N2/N=C/C=C/c1ccccc1` (centres undefined), for which the growth is 64.5% in the assay with NCI-H23 lung; 74.9% in the assay with NCI-H226 lung; 63.8% in the assay with NCI-H322M lung; 41.3% with HOP-62 NSCLC; 24.4% in the assay on NCI-H460 lung; 45.4% in the assay with A549/ATCC NSCLC. Further, the growth in the assay on 786-0 renal is 33%; with COLO 205 colon, 27.4%; in the assay with DU-145 prostate it was 68.1%; in the assay on K-562 leukemia, 17%; with MALME-3M melanoma it was 50.6%; in the assay with MDA-MB-231 breast, 71.5%. The growth in the assay with RXF 393 renal is 32.3%; with SF-268 CNS, 59.7%; in the assay with SF-295 CNS, 34.9%; in the assay on SF-539 CNS, 25%; in the assay on UACC-257 melanoma, 35.8%; in the assay with M14 melanoma it was 28.5%.

`Cc1cc(O)c2cc3c(O)c(O)ccc3cc2c1`: the growth in the assay on NCI-H23 lung was 101%; in the assay with NCI-H226 lung, 115%; in the assay with NCI-H322M lung, 119%; in the assay on HOP-62 NSCLC it was 120%; in the assay on NCI-H460 lung it was 125%; in the assay on A549/ATCC NSCLC, 117%. Moreover, the growth in the assay with 786-0 renal is 91.5%; with COLO 205 colon, 123%; in the assay on DU-145 prostate, 105%; in the assay with K-562 leukemia it was 90.8%; in the assay with MALME-3M melanoma, 109%; with MDA-MB-231 breast, 95.2%. The growth in the assay on RXF 393 renal is 107%; in the assay with SF-268 CNS, 135%; in the assay with SF-295 CNS, 109%; with SF-539 CNS, 100%; in the assay with UACC-257 melanoma, 132%; in the assay with M14 melanoma, 128%.

For the compound `N/N=C(\C(=N\N)c1ccccc1)c1ccccc1`, the growth in the assay with NCI-H23 lung is 98.8%; in the assay with NCI-H226 lung it was 88.2%; in the assay with NCI-H322M lung, 94.6%; in the assay with HOP-62 NSCLC, 91.7%; in the assay with NCI-H460 lung it was 108%; in the assay on A549/ATCC NSCLC, 101%. Also, the growth is 97.6% in the assay with 786-0 renal; 108% in the assay with COLO 205 colon; 113% in the assay with DU-145 prostate; 111% in the assay with K-562 leukemia; 88% with MALME-3M melanoma; 111% in the assay with MDA-MB-231 breast. Besides, the growth with RXF 393 renal was 118%; in the assay on SF-268 CNS, 103%; with SF-295 CNS, 105%; in the assay on SF-539 CNS it was 103%; in the assay with UACC-257 melanoma it was 107%; in the assay on M14 melanoma, 96.6%.

Take `COc1ccccc1/C=N\Nc1ccc([N+](=O)[O-])cn1`: the growth in the assay on NCI-H23 lung was 101%; in the assay with NCI-H226 lung it was 98.7%; in the assay on NCI-H322M lung, 107%; in the assay with HOP-62 NSCLC, 106%; with NCI-H460 lung, 123%; in the assay on A549/ATCC NSCLC, 105%. Besides, the growth was 105% in the assay with 786-0 renal; 102% with COLO 205 colon; 114% with DU-145 prostate; 112% in the assay with K-562 leukemia; 117% in the assay with MALME-3M melanoma; 103% in the assay with MDA-MB-231 breast. For the same compound, the growth is 115% in the assay on RXF 393 renal; 105% in the assay with SF-268 CNS; 96.3% with SF-295 CNS; 98.7% in the assay with SF-539 CNS; 108% in the assay on UACC-257 melanoma; 94.4% in the assay on M14 melanoma.

For `COc1ccc2c(c1)sc1nc(-c3ccccc3)c(-c3cccc4ccccc34)n12`, the growth in the assay on NCI-H23 lung is 39.3%; with NCI-H226 lung it was 68.2%; in the assay on NCI-H322M lung it was 57.9%; in the assay on HOP-62 NSCLC it was 64.4%; with NCI-H460 lung, 8.82% (active); with A549/ATCC NSCLC, 24.2%. Besides, the growth is 51.7% with 786-0 renal; 6.28% (active) in the assay with COLO 205 colon; 18.9% with DU-145 prostate; 15% with K-562 leukemia; 51.5% with MALME-3M melanoma; 39.7% with MDA-MB-231 breast. For the same compound, the growth in the assay with RXF 393 renal was 7.5% (active); in the assay on SF-268 CNS it was 50.8%; with SF-295 CNS, -38.7% (active); with SF-539 CNS it was 0.248% (active); in the assay with UACC-257 melanoma, 68.4%; in the assay on M14 melanoma, 21%.

Consider `O=[N+]([O-])c1ccc(N/N=C\c2ccc(O)cc2O)nc1`, for which the growth in the assay on NCI-H23 lung was 44.9%; with NCI-H226 lung, 85%; with NCI-H322M lung it was 39.7%; in the assay on HOP-62 NSCLC it was 33.7%; with NCI-H460 lung, 19.6%; in the assay on A549/ATCC NSCLC, 25.6%. Moreover, the growth was 18.4% in the assay with 786-0 renal; 65.9% with COLO 205 colon; 50.7% in the assay with DU-145 prostate; 22.4% in the assay with K-562 leukemia; 57.8% with MALME-3M melanoma; 52.9% in the assay with MDA-MB-231 breast. Further, the growth in the assay with RXF 393 renal was 36.3%; with SF-268 CNS, 37.3%; with SF-295 CNS it was 28.5%; in the assay with SF-539 CNS, 37.5%; in the assay with UACC-257 melanoma, 41.3%; with M14 melanoma, 8.7% (active).

`c1ccc2c(N=NSc3ncnc4nc[nH]c34)c3ccccc3nc2c1`: the growth in the assay on NCI-H23 lung was -8.68% (active); in the assay with NCI-H226 lung, -23% (active); in the assay with NCI-H322M lung, 8.38% (active); in the assay with HOP-62 NSCLC it was -49.9% (active); in the assay on NCI-H460 lung, 2.58% (active); in the assay on NCI-H522 lung, -74.9% (active). For the same compound, the growth in the assay on A549/ATCC NSCLC is -24.4% (active); in the assay with 786-0 renal, -5.12% (active); in the assay on COLO 205 colon, -95.3% (active); in the assay with DU-145 prostate it was 8.43% (active); in the assay on MALME-3M melanoma it was -17.9% (active); in the assay with MDA-MB-231 breast, 5.25% (active). Moreover, the growth in the assay on RXF 393 renal was -20.8% (active); with SF-268 CNS, 3.15% (active); with SF-295 CNS it was 20.1%; in the assay with SF-539 CNS, 5.02% (active); in the assay on UACC-257 melanoma, -13.9% (active); in the assay with M14 melanoma, -25.4% (active).

These data come from PubChem BioAssay (NCI).
